Assay results published in ChEMBL document CHEMBL1961873, “Compounds: GSK PKIS; Assays: Nanosyn kinase panel” (2012).
Several values for one entry are separate records, joined by “and”; a condition that tells them apart may be missing. Equal values may be shown once.

Columns and labels:
[1] = target: T1, Serine/threonine-protein kinase TBK1 (Homo sapiens) (UniProt Q9UHD2); conditions: at 1 µM;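 also: values are mean inhibition of TBK1, screened as part of the GSK published kinase inhibitor set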
T1 sequence (whole entry): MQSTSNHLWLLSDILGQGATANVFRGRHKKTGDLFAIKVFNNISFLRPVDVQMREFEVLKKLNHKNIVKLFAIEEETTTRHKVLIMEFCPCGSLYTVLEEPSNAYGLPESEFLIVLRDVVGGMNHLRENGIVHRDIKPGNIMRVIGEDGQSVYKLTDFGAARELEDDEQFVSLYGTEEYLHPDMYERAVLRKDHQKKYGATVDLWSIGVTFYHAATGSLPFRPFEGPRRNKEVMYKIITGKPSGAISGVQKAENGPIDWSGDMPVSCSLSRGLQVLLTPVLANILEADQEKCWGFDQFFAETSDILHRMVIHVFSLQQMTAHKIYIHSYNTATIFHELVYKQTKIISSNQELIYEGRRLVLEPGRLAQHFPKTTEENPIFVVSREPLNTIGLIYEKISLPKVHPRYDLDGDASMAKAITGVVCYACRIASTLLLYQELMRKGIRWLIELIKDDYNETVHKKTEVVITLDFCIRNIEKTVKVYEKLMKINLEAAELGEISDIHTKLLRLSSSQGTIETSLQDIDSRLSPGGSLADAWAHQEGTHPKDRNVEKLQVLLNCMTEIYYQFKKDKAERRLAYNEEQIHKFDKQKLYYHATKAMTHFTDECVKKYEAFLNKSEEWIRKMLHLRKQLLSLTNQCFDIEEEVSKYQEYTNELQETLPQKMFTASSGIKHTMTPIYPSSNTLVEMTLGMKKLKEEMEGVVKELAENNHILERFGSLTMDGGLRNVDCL

[2] = target: T2, Testis-specific serine/threonine-protein kinase 1 (Homo sapiens) (UniProt Q9BXA7); conditions: at 0.1 µM
T2 sequence (whole entry): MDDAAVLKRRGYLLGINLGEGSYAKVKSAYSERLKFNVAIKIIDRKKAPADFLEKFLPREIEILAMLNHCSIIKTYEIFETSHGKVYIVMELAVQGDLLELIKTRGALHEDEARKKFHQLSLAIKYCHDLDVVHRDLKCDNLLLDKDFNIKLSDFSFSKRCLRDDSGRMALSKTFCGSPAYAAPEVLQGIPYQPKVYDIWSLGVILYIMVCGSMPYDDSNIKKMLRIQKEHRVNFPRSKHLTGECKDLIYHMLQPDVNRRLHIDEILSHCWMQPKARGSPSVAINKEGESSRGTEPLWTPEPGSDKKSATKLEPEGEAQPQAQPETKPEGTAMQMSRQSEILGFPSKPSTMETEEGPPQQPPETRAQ

[3] = target: T2, Testis-specific serine/threonine-protein kinase 1 (Homo sapiens); conditions: at 1 µM
[4] = target: T3, Testis-specific serine/threonine-protein kinase 2 (Homo sapiens) (UniProt Q96PF2); conditions: at 0.1 µM
T3 sequence (whole entry): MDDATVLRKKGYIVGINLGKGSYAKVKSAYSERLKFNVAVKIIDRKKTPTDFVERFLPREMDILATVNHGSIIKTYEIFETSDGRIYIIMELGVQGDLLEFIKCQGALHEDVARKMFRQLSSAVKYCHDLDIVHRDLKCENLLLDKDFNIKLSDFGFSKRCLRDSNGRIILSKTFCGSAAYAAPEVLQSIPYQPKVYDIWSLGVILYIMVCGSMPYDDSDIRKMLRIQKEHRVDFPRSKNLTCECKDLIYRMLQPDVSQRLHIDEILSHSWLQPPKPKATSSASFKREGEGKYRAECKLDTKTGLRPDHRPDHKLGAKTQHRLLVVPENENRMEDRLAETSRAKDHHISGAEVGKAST

[5] = target: T3, Testis-specific serine/threonine-protein kinase 2 (Homo sapiens); conditions: at 1 µM
[6] = target: Casein kinase I isoform alpha (Homo sapiens) (UniProt P48729); conditions: at 0.1 µM
Sequence of Casein kinase I isoform alpha (Homo sapiens) (P48729 2-337 limits assumed): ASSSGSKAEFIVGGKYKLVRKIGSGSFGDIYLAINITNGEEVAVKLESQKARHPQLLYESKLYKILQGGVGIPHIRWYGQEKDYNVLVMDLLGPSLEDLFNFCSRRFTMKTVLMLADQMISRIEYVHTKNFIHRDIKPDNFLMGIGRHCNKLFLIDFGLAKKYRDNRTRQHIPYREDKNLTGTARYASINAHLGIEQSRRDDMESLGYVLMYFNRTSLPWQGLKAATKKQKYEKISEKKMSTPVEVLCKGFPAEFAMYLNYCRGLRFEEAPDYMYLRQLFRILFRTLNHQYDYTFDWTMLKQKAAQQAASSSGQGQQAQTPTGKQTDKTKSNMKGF

[7] = target: Casein kinase I isoform alpha (Homo sapiens) (UniProt P48729); conditions: at 1 µM
[8] = target: Casein kinase I isoform gamma-1 (Homo sapiens) (UniProt Q9HCP0); conditions: at 0.1 µM
Sequence of Casein kinase I isoform gamma-1 (Homo sapiens) (Q9HCP0 whole entry, looked up, canonical isoform): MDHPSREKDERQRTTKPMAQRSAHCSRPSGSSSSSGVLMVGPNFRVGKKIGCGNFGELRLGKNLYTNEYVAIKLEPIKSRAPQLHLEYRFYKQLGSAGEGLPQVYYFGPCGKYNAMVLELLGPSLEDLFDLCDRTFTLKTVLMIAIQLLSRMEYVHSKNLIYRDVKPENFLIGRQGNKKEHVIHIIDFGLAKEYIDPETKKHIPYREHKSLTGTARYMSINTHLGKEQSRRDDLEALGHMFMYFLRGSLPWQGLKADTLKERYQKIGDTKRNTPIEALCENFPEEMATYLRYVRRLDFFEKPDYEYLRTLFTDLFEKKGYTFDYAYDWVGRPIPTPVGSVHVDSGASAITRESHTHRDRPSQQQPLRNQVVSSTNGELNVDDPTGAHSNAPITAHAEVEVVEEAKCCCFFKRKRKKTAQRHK

[9] = target: Casein kinase I isoform gamma-1 (Homo sapiens) (UniProt Q9HCP0); conditions: at 1 µM
[10] = target: Casein kinase I isoform gamma-2 (Homo sapiens) (UniProt P78368); conditions: at 0.1 µM
Sequence of Casein kinase I isoform gamma-2 (Homo sapiens) (P78368 whole entry, looked up, canonical isoform): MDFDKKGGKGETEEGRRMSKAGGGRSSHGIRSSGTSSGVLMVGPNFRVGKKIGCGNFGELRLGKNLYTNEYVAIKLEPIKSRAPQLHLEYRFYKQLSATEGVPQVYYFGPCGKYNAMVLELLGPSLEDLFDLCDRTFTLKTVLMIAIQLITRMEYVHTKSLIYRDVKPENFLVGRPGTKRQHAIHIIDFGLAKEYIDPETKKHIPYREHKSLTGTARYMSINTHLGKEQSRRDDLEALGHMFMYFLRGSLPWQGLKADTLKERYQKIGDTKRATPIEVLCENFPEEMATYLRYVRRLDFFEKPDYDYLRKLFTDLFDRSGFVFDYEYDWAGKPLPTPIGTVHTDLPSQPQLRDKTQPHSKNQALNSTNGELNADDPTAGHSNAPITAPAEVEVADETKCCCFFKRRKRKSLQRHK

[11] = target: Casein kinase I isoform gamma-2 (Homo sapiens) (UniProt P78368); conditions: at 1 µM
[12] = target: Casein kinase I isoform gamma-3 (Homo sapiens) (UniProt Q9Y6M4); conditions: at 0.1 µM
Sequence of Casein kinase I isoform gamma-3 (Homo sapiens) (Q9Y6M4 whole entry, looked up, canonical isoform): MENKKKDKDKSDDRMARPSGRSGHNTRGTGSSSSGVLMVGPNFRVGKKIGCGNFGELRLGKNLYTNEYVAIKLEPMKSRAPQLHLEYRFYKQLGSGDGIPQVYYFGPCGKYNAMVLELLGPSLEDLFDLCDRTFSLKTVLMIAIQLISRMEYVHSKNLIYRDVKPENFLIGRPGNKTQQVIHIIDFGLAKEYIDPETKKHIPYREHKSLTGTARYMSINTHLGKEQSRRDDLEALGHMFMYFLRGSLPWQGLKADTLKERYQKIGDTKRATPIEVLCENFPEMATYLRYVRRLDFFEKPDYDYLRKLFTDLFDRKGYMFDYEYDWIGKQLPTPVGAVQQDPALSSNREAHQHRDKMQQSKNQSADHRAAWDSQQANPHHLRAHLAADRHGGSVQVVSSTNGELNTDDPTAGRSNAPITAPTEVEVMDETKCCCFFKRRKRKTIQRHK

[13] = target: Casein kinase I isoform gamma-3 (Homo sapiens) (UniProt Q9Y6M4); conditions: at 1 µM
[14] = target: Cyclin-dependent kinase 1 (Homo sapiens) (UniProt P06493); conditions: at 0.1 µM
Sequence of Cyclin-dependent kinase 1 (Homo sapiens) (P06493 whole entry, looked up): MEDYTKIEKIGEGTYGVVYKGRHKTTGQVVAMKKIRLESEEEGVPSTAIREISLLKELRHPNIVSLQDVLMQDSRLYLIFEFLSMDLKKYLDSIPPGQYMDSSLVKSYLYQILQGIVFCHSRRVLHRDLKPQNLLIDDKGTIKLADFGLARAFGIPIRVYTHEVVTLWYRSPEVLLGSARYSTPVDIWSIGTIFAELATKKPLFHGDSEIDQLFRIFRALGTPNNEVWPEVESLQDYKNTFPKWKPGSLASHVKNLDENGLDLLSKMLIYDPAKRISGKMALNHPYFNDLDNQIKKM

[15] = target: Cyclin-dependent kinase 1 (Homo sapiens) (UniProt P06493); conditions: at 1 µM
[16] = target: Cyclin-dependent kinase 2 (Homo sapiens) (UniProt P24941); conditions: at 0.1 µM
[17] = target: Cyclin-dependent kinase 2 (Homo sapiens) (UniProt P24941); conditions: at 1 µM
[18] = target: Cyclin-dependent kinase 2 (Homo sapiens) (UniProt P24941); conditions: at 0.1 µM; remark: listed apart in the source
[19] = target: Cyclin-dependent kinase 2 (Homo sapiens) (UniProt P24941); conditions: at 1 µM; remark: listed apart in the source
[20] = target: CDK3/Cyclin E (Homo sapiens) (UniProt P24864+Q00526); conditions: at 0.1 µM;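 also: reported percentages are mean inhibition values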
Sequence of CDK3/Cyclin E (Homo sapiens) (P24864 whole entry, looked up): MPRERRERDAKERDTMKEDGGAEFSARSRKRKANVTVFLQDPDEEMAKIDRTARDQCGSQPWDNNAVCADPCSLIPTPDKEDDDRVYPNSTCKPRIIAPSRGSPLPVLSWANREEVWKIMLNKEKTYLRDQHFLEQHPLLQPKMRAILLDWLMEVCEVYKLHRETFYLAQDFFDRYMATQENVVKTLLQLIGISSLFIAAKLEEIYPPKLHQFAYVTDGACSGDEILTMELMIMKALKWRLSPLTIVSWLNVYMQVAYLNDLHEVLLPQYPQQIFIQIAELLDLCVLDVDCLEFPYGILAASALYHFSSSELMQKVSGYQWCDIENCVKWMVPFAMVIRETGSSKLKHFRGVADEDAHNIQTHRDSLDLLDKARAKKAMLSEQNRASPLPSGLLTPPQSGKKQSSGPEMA
Sequence of CDK3/Cyclin E (Homo sapiens) (Q00526 whole entry, looked up): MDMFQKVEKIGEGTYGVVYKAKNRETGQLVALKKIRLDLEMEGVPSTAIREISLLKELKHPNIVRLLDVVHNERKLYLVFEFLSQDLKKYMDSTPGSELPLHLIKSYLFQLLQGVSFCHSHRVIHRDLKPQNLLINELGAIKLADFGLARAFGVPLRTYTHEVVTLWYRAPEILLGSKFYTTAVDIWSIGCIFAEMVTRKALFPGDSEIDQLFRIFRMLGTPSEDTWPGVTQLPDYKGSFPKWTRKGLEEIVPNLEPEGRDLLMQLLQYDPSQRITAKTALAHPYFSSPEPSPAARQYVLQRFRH

SMILES	inhibition [1]	inhibition [2]	inhibition [3]	inhibition [4]	inhibition [5]	inhibition [6]	inhibition [7]	inhibition [8]	inhibition [9]	inhibition [10]	inhibition [11]	inhibition [12]	inhibition [13]	inhibition [14]	inhibition [15]	inhibition [16]	inhibition [17]	inhibition [18]	inhibition [19]	inhibition [20]
Cc1cc(O)cc(C)c1/C=C/c1cncc(C(N)=O)c1	1.71%	0.78%	0.81%	0.45%	-0.39%	-2.11%	2.52%	2.23%	3.19%	1.83%	2.37%	2.87%	2.49%	0.12%	1.3%	1.56%	1.98%	2.51%	3.29%	-0.91%
CC1(C)CC(n2cnc(-c3ccc(F)cc3)c2-c2ccnc(N)n2)CC(C)(C)N1	0.35%	1.43%	2.2%	0.62%	2.34%	12.5%	58.5%	0.31%	2.25%	0.35%	0.56%	-0.9%	5.01%	-0.29%	0.21%	1.22%	0.26%	1.34%	0.26%	2.06%
N#Cc1cccc(Nc2ncc(-c3ccccc3)o2)c1	3.86%	3.9%	5.55%	2.41%	4.88%	1.55%	0.38%	1.61%	3.03%	1.82%	2.13%	1.94%	4.11%	2.78%	17.1%	6.59%	44.4%	7.57%	40.1%	10.1%
CCOc1ccc2c(-c3ccnc(Nc4cc(OC)cc(C(F)(F)F)c4)n3)cnn2n1	37%	0.8%	0.89%	0.22%	-0.73%	2.19%	3.91%	-0.62%	1.33%	-0.22%	2.72%	-2.09%	2.37%	2.86%	12.1%	2.24%	12.5%	1.37%	11.9%	3.56%
CCN1CCC(C(=O)Nc2n[nH]c3nnc(-c4cccc(F)c4F)cc23)CC1	0.85%	-0.97%	-0.75%	0.04%	0.43%	-1.81%	-0.5%	1.73%	-0.13%	-0.42%	-0.17%	0.17%	1.35%	3.89%	22.6%	3.86%	20.4%	3.75%	12.4%	2.37%
Nc1nonc1-c1nc2cnccc2n1C1CC1	15.3% and 9%	3.32% and 4.38%	14.5% and 17.5%	1.12% and 1.1%	-1.21% and 1.4%	6.95% and 4.09%	6.23% and 9.54%	3.2% and -1.18%	3.96% and -0.27%	1.76% and -1.82%	3.78% and -0.61%	3.26% and -1.06%	2.82% and 0.84%	1.19% and -3.89%	8.14% and 3.98%	5% and 1.12%	28% and 29.5%	5.56% and 1.64%	23.7% and 19.1%	3.57% and 1.86%
COC(=O)Nc1nc2ccc(Oc3ccc(NC(=O)Nc4cc(C(F)(F)F)ccc4F)cc3)cc2s1	-0.01%	0.44%	1.02%	-1.47%	0.19%	-1.12%	3.01%	-0.2%	-0.02%	-0.36%	-0.08%	-1.45%	0.18%	0.44%	3.26%	1.75%	3.03%	1.36%	2.74%	0.88%
Cc1nnc(-c2cccc(-c3ccc(C(=O)NCC4CC4)cc3)c2)o1	6.92%	4.11%	5.87%	2.89%	3.75%	1.99%	5.86%	4.47%	4.29%	2.71%	4.15%	3.29%	3.17%	-0.13%	2.72%	2.01%	13.5%	4.78%	4.88%	3.15%
CCCNc1cccc(-n2ncc3c(N/N=C/c4ccncc4)ncnc32)c1	20.2%	1.42%	6.17%	0.21%	3.17%	0.14%	1.89%	0.84%	1.57%	1.79%	1.01%	1.29%	0.9%	2.68%	22.5%	7.1%	42.1%	1.17%	9.16%	0.47%
O=C(O[C@H]1CN[C@H](C#Cc2cc3ncnc(Nc4ccc(OCc5cccc(F)c5)c(Cl)c4)c3s2)C1)N1CCOCC1	2.81%	4.44%	7.27%	3.43%	5.27%	2.97%	4.43%	4.56%	5.41%	4.99%	5.59%	4.52%	3.53%	0.36%	1.18%	1.57%	-1.38%	4.21%	2.99%	2.77%
CC(C)c1ccc(-c2cc(-c3c[nH]nc3-c3ccccn3)ccn2)cc1	-0.11%	0.45%	0.81%	-0.82%	-1.06%	3.57%	9.88%	0.64%	2.41%	0.19%	1.17%	-0.24%	3.43%	-0.07%	2.01%	1.87%	-0.02%	1.12%	1.4%	-1.25%
CN(c1ccc(NC(=O)NCCN2CCOCC2)cc1)c1ccnc(Nc2ccc(CS(C)(=O)=O)cc2)n1	4.49%	4.48%	5.87%	4.78%	3.15%	1.71%	2.52%	2.63%	3.24%	3.34%	1.47%	2.29%	2.32%	-0.38%	2.55%	1.15%	11.3%	3.19%	4.7%	0.76%
CCn1c(-c2nonc2N)nc2cncc(C(=O)NCCNC)c21	9.32%	7.08%	32.1%	2.36%	1.74%	4.37%	4.77%	4.39%	5.89%	3.81%	5.17%	3.69%	3.84%	0.45%	0.67%	0.58%	3.6%	2.89%	5.11%	-2.24%
Nc1nccc(-c2c(-c3ccc(F)cc3)ncn2C2CCNCC2)n1	-0.8% and 3.12%	-0.43% and -0.33%	-1.08% and -1.15%	-2.53% and 0.42%	-0.67% and -0.42%	61.4% and 67%	85% and 86.4%	-1.9% and 1.36%	8.77% and 13.7%	-1.89% and 0.78%	1.81% and 6.64%	-1.77% and 1.52%	15.6% and 20.3%	0.24% and 0.46%	2.44% and 1.3%	4.08% and 1.21%	-7.29% and 6.19%	-1.76% and 0.82%	-0.76% and 1.53%	-0.31% and 0.39%
